Source: PubChem BioAssay (EPA / NIEHS)
Where a structure was tested more than once in an assay, its records may differ in their call. The source made the active and inactive calls. How the source made its calls: active means hit-call score of the fitted dose curve at least 0.9, where 1 is the maximum; inactive means score below 0.9.

Experiment: ATG_TA_CIS: Attagene CIS-FACTORIAL HepG2 Assay for human TA Basal Promoter (AID 2282964)
Conditions: HepG2 Attagene CIS-factorial TA basal promoter reporter; actives raise or lower the signal
Description: ATG_CIS is a cell-based, multiplexed-readout assay that uses HepG2, a human liver cell line, with measurements taken at 24 hours after chemical dosing in a 24-well plate.ATG_TA_CIS is one of 52 assay component(s) measured or calculated from the ATG_CIS assay. It is designed to make measurements of mRNA induction, a form of inducible reporter, as detected with fluorescence intensity signals by Reverse transcription polymerase chain reaction (RT-PCR) and Capillary electrophoresis technology.Data from the assay component ATG_TA_CIS was analyzed into 1 assay endpoint. This assay endpoint, ATG_TA_CIS, was analyzed with bidirectional fitting relative to DMSO as the negative control and baseline of activity. Using a type of inducible reporter, measures of mRNA for gain or loss-of-signal activity can be used to understand the background control at the transcription factor-level as they relate to the gene . Furthermore, this assay endpoint can be referred to as a secondary readout, because this assay has produced multiple assay endpoints where this one serves a background control function. To generalize the intended target to other relatable targets, this assay endpoint is annotated to the background measurement intended target family, where the subfamily is internal marker.
Human liver HepG2 cells are transiently transfected with multiple reporter transcription units (MRTUs) in 6-well plates using FuGene 6 reagent (Roche; 3 ml FuGene/1 mg DNA). The MRTU constructs are regulated by a cis-regulating element (promoter). […] A major difference between the CIS and TRANS system is that in CIS activities of endogenous TFs are measured, whereas the TRANS assay evaluates changes in activities of exogenous, chimeric NR-Gal4 proteins. […] At the end of 24 hour incubation, total RNA was isolated using TriZol reagent (Invitrogen). The isolated RNA is then reverse-transcribed using oligo(dT) primer and Mo-MLV reverse transcriptase (Invitrogen) with DNAse I (Ambion) treatment for 30 min. The one-tenth of the produced cDNA was amplified by PCR using Taq DNA polymerase (Invitrogen) and two reporter sequence-specific primers. The PCR products were fluorescently labeled by primer extension with 6-arboxyfluorescein (6-FAM) 5'-labeled reporter sequence-specific primer (2 min at 95 C, 20 s at 68 C and 10 min at 72 C) and these products were digested with 5U of HpaI (New England Biolabs) for 2h at 37 C. The fragments were purified using Qiaquick PCR columns (Qiagen), analyzed on an ABI 3130xL genetic analyzer (Applied Biosystems) with peak positions identified by using a set of X-rhodamine (ROX)-labeled MapMarker1000 molecular weight standards (BioVentures). The raw capillary electrophoresis data was processed using Attagraph software (Attagene).

Compound	outcome	AC50
CC[C@H](c1ccc(O)cc1)[C@@H](CC)c1ccc(O)cc1	inactive	–
CC(=O)NC1(c2cccc(F)c2)CCN(CC[C@@]2(c3ccc(Cl)c(Cl)c3)CN(c3ccccc3)C(=O)CO2)CC1	–	16.8 µM (active)
c1ccc2cc3c(ccc4ccccc43)cc2c1	inactive	–
CC1=C(/C=C/C(C)=C/C=C/C(C)=C/C(=O)O)C(C)(C)CCC1	inactive	21.4 µM (active)
COC(=O)CCCCC(=O)OC	inactive	–
NC(=O)N1C(=O)C(C(=O)c2cc(Cl)cs2)c2cc(F)c(Cl)cc21 (stereo not given)	inactive	–
CCOC(=O)CC(O)(CC(=O)OCC)C(=O)OCC	inactive	–
CN1CCC[C@H]1c1cccnc1	inactive	–
N#C[C@@H]1CC(F)(F)CN1C(=O)CNC1CC2CCC(C1)N2c1ncccn1 (stereo not given in full)	inactive	–
CCCOC(=O)c1ccc(O)cc1	inactive	162 µM (active)
CC(C)(C)c1cccc(C(C)(C)C)c1O	inactive	–
COCC(C)O (stereo not given)	inactive	–
c1ccc2c(c1)Cc1ccccc1-2	inactive	–
C#C[C@]1(O)CC[C@H]2[C@@H]3CCC4=CC(=O)CC[C@@H]4[C@H]3CC[C@@]21C	inactive	–
CCCOc1sc(C(=O)N2CCC(c3cc(CN)ccc3F)CC2)c(C)c1Br	inactive	–
Oc1cc2ccccc2c2ccccc12	inactive	–
O=C(O)c1ccccc1C(c1ccc(O)cc1)c1ccc(O)cc1	inactive	–
CCC(=C(c1ccc(O)cc1)c1ccc(OCCN(C)C)cc1)c1ccccc1	inactive	10 µM (active)

Compound	outcome	AC50
CCc1nn(C2CCCCC2)c2cc(C3(C#N)CCC(C(=O)O)CC3)ccc12 (stereo not given)	–	69.9 µM (active)
CCCCC[C@H](O)CC(=O)CCc1ccc(O)c(OC)c1	inactive	–
c1ccc2c(c1)ccc1ccccc12	inactive	–
CCCCCCCCCCCCN1CCCC1=O	inactive	–
C[C@@H]1C[C@H]2[C@@H]3CCC4=CC(=O)C=C[C@]4(C)[C@@]3(F)[C@@H](O)C[C@]2(C)[C@@]1(O)C(=O)COP(=O)(O)O	inactive	–
Cc1oc(-c2ccccc2)nc1CCOc1ccc(C[C@H](Nc2ccccc2C(=O)c2ccccc2)C(=O)O)cc1	inactive	–
CCCCCCCCCCCCCC[N+](C)(C)C	inactive	–
CC(=O)CC(C)(C)O	inactive	–
CCCCCCCCCCCCc1ccccc1S(=O)(=O)O	inactive	–
O=C(O)Cc1cc(I)c(Oc2cc(I)c(O)c(I)c2)c(I)c1	inactive	84.2 µM (active)
NCC(F)(F)C(F)(F)C(F)(F)C(F)(F)C(F)(F)C(F)(F)C(F)(F)F	inactive	–
O=[N+]([O-])c1ccc(O)cc1	inactive	–
FC(F)(I)C(F)(F)C(F)(F)C(F)(F)C(F)(F)C(F)(F)I	–	16 µM (active)
C=C(C)C(=O)OCCC(F)(F)C(F)(F)C(F)(F)C(F)(F)C(F)(F)C(F)(F)F	inactive	–
OCCC(F)(F)C(F)(F)C(F)(F)C(F)(F)C(F)(F)C(F)(F)F	inactive	–
Cc1ccc(S(=O)(=O)O)c(C)c1	inactive	–
CC[C@H](C)[C@@H](C(=O)O)n1sc2ccccc2c1=O	inactive	–
CCC(C)(C)C1CCC(O)CC1 (stereo not given)	inactive	–
